Experimental data: the supplement of paper PMC6555819

Tests used:
Test in all cases: PBM binding z-score (relative to random genomic background probes); higher = stronger binding; sequences stand for … in GC…GCGATTGACAGCGTAGAATGAAGG
[1] = system: FXR:RXRa (NR concentration 270 nM, RXRa partner concentration 90 nM)
Procedure, shortened: (§1)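 Probes were double-stranded and carried 34-nt variable regions with direct-repeat seeds, single-nucleotide variants, half-site ablations and random human genomic background sequences, printed on custom Agilent 4×180K protein-binding microarrays. Arrays were incubated 1 h with ligand-free nuclear receptor dimers in PBS pH 7.4, 2% milk, 0.02% Triton X-100, 1 mM DTT, 0.2 mg/mL BSA and 0.4 mg/ml salmon testes DNA. Antibodies against each partner (one per run) detected binding, and scanned fluorescence was regression-normalized. Binding z-scores use the random background probes as reference.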

[2] = system: LXRa:RXRa (NR concentration 270 nM, RXRa partner concentration 90 nM)
Procedure, shortened: as §1

[3] = system: LXRa homodimer (NR concentration 270 nM)
Procedure, shortened: as §1

[4] = system: LXRb:RXRa (NR concentration 270 nM, RXRa partner concentration 90 nM)
Procedure, shortened: as §1

[5] = system: LXRb homodimer (NR concentration 270 nM)
Procedure, shortened: as §1

[6] = system: PPARa:RXRa (NR concentration 270 nM, RXRa partner concentration 90 nM)
Procedure, shortened: as §1

[7] = system: PPARg:RXRa (NR concentration 180 nM, RXRa partner concentration 90 nM)
Procedure, shortened: as §1

[8] = system: PPARg:RXRa 270nM:90nM, anti-RXR (NR concentration 270 nM, RXRa partner concentration 90 nM)
Procedure, shortened: as §1

[9] = system: PPARg:RXRa 30nM:10nM, anti-RXR (NR concentration 30 nM, RXRa partner concentration 10 nM)
Procedure, shortened: as §1

[10] = system: PPARg:RXRa 90nM:30nM, anti-RXR (NR concentration 90 nM, RXRa partner concentration 30 nM)
Procedure, shortened: as §1

[11] = system: PPARg:RXRa DBDmut IVT, anti-RXR (DBD mutation: RXRa K156A/R161A, NR concentration 270 nM, RXRa partner concentration 90 nM)
Procedure, shortened: as §1

[12] = system: PPARg:RXRa IVT, anti-PPARg (NR concentration 270 nM, RXRa partner concentration 90 nM)
Procedure, shortened: as §1

[13] = system: PPARg DBDmut:RXRa IVT, anti-PPARg (DBD mutation: PPARg1 K132A/R137A, NR concentration 270 nM, RXRa partner concentration 90 nM)
Procedure, shortened: as §1

[14] = system: PPARg DBDmut IVT, anti-PPARg (DBD mutation: PPARg1 K132A/R137A, NR concentration 270 nM)
Procedure, shortened: as §1

[15] = system: PPARg homodimer (NR concentration 180 nM)
Procedure, shortened: as §1

[16] = system: PXR:RXRa (NR concentration 270 nM, RXRa partner concentration 90 nM)
Procedure, shortened: as §1

[17] = system: PXR homodimer (NR concentration 270 nM)
Procedure, shortened: as §1

[18] = system: RARa:RXR (NR concentration 270 nM, RXRa partner concentration 90 nM)
Procedure, shortened: as §1

[19] = system: RARa homodimer (NR concentration 270 nM)
Procedure, shortened: as §1

[20] = system: RARb:RXRa (NR concentration 270 nM, RXRa partner concentration 90 nM)
Procedure, shortened: as §1

| Sequence | PBM binding z-score [1] | PBM binding z-score [2] | PBM binding z-score [3] | PBM binding z-score [4] | PBM binding z-score [5] | PBM binding z-score [6] | PBM binding z-score [7] | PBM binding z-score [8] | PBM binding z-score [9] | PBM binding z-score [10] | PBM binding z-score [11] | PBM binding z-score [12] | PBM binding z-score [13] | PBM binding z-score [14] | PBM binding z-score [15] | PBM binding z-score [16] | PBM binding z-score [17] | PBM binding z-score [18] | PBM binding z-score [19] | PBM binding z-score [20] |
| --- | --- | --- | --- | --- | --- | --- | --- | --- | --- | --- | --- | --- | --- | --- | --- | --- | --- | --- | --- | --- |
| CCTCGGAGGACAGAAGGACAGAGCTGTCCGCTTT | -0.348 | -0.559 | -0.63 | -0.942 | -0.907 | -0.733 | -0.176 | -0.854 | -1.07 | -0.86 | -0.418 | -0.913 | -0.956 | -1.82 | -0.605 | -0.689 | -0.621 | -0.66 | -0.614 | 0.716 |
| TCTCGGACGACACGAAAGGTCAGAGCTCGACATC | 2.91 | 3.74 | 2.39 | 3.3 | 0.313 | 3.69 | 1.12 | 2.86 | 2.84 | 2.66 | 1.5 | 1.09 | -0.234 | 0.0466 | 3.29 | 3.8 | 0.286 | 4.66 | 2.43 | 3.86 |
| ACTAGTTGGTCAGCAGAGGTCACACACAATTCGG | 4.13 | 4.71 | 4.06 | 4.34 | 1.39 | 4.7 | 3.33 | 3.79 | 1.16 | 3.11 | 1.92 | 3.43 | 1.09 | 0.493 | 3.51 | 5.73 | 1.6 | 5.96 | 2.56 | 4.17 |
| GCTCGGAGGCCAAGGTCAGAGCTTTGTCCGTAGA | 1.41 | 1.03 | -0.427 | 0.907 | -1.5 | 1.85 | 0.0755 | 1.47 | -0.393 | 0.573 | 0.637 | 0.382 | -1.23 | -1.94 | 1.18 | 1.64 | -0.446 | 1.82 | -1.6 | 3.45 |
| TCGAGTAGCTTAGGGGCATTCAGAATGGCGTCGA | -0.301 | -0.0309 | -0.497 | 0.0994 | -1.06 | 0.246 | -0.362 | 0.211 | 0.569 | 0.263 | 0.336 | -0.404 | -0.673 | -0.923 | -0.986 | 0.0972 | -0.797 | 0.217 | -1.45 | 0.238 |
| TCTTGTAGATCAACCAGGTTAAGAAAGCCTGAGT | 0.429 | 0.506 | -0.188 | 0.429 | -0.277 | 0.901 | -0.376 | 1.51 | 2.7 | 2.07 | 2.07 | 0.996 | -0.047 | 0.818 | -0.217 | 0.658 | 0.148 | 0.664 | 0.037 | 0.316 |
| CTAACTAGGTCAGAACAGGACAGTGAAGGATGAT | 1.45 | 0.974 | 0.159 | 0.586 | -0.0139 | 3.16 | 6.17 | 4.91 | 2.43 | 4.19 | 7.81 | 7.46 | 1.78 | 0.779 | 1.28 | 0.958 | 0.15 | 0.805 | 0.43 | 2.94 |
